Test results published in PubChem BioAssay AID2315 (National Center for Advancing Translational Sciences (NCATS), 2010).
Screen size: about 290,000 compounds; about 27,000 (9.3%) were called active. This is one part of a sample in which actives are shown more often than they occur. Unmarked numbers belong to inactive results. Rule as the data show it: active = inhibition mostly above about 28% (no sharp cut-off); inactive = mostly below about 43%. Where a SMILES comes first, the peptide text is derived from it. [ ]: non-standard residue; d: D form. The star is where a group is joined. PhAc = O=C(Cc1ccccc1)*

Test: A qHTS for Small Molecule Inhibitors of Shiga Toxin; also: 0% is about no effect
Details: Vero cells, Shiga toxin protein synthesis inhibition reporter; at 38.7 µM, stronger effect = higher value

| Compound | inhibition |
| --- | --- |
| CC(C)(C)c1ccc(C(=O)N2CCN(CCNC(=O)C(=O)Nc3ccc(F)cc3)CC2)cc1 | -6.99% |
| Cc1cc(-c2ccc(C)c(S(=O)(=O)NC(C)Cc3ccco3)c2)on1 (stereo unspecified) | -1.68% |
| Cc1nc2nc(C)c(NS(=O)(=O)c3ccc(C(C)(C)C)cc3)c(=O)n2[nH]1 | -4.52% |
| O=C(Nc1ccncc1)c1c(F)cccc1F | -10.9% |
| COc1ccc(C(=O)NNC(=O)c2cnccn2)cc1[N+](=O)[O-] | -6.53% |
| Cc1cc(O)c(C(=O)/C=C/c2c(F)c(F)c(F)c(F)c2F)c(=O)o1 | 68.6% (active) |
| COc1ccc(/C=N/NS(=O)(=O)c2ccc(NC(C)=O)cc2)cc1 | 24.7% |
| Cc1nn(CCCC(=O)NCc2ccccc2Cl)c(=O)c2nccn12 | -3.9% |
| CCc1nccn1CCC(=O)N1CCCC(N2CCN(c3ccccc3F)CC2)C1 (stereo unspecified) | -3.27% |
| C/C(=N\NC(N)=S)c1ccncc1 | -3.77% |
| CCOc1cc(C)ccc1OCc1nnc(SCC(=O)Nc2cccc(C(=O)O)c2)n1-c1ccccc1 | 9.89% |
| Cc1c(C)n(Cc2ccc(Cl)cc2)c2ccc(C(=O)NCCCN3CCOCC3)cc12 | -12.7% |
| Nc1ccc(-c2nnc(-c3ccccc3)o2)cc1 | 71.6% (active) |
| CCOc1ccc(N=Cc2c(O)n(-c3cccc(C)n3)c(=O)c3ccccc23)cc1 | -15.9% |
| CC(C)S(=O)(=O)c1csc(NC(=O)Nc2ccc(Cl)cc2)c1Cl | 37.4% |
| CC(=O)NC(=S)Nc1ccc(NC(=O)c2cccnc2)cc1 | 24.9% |
| CC(CC(=O)N1CCN(S(=O)(=O)c2ccccc2)CC1)n1cncn1 (stereo unspecified) | -9.3% |
| Cc1cc(NC(=O)[C@H](C)NC(=O)c2ccco2)ccc1Br | 4.7% |
| O=C(Nc1ccc(N2CCOCC2)nc1)c1c(F)cccc1F | 55.5% (active) |
| CCN(Cc1ccncc1)C(=O)CCc1ccccc1 | -7.55% |
| Cc1noc(C)c1CCC(=O)O | 17.5% |
| O=S(=O)(/C=C/c1ccccc1)N1CCNCC1 | -7.81% |
| Cc1ccc(NC(=O)c2sc3nc(N)c(C#N)cc3c2N)cc1 | 63.4% (active) |
| Cn1c(Cc2cccs2)nnc1SCC(=O)Nc1ccccc1 | -7.01% |

| Compound | inhibition |
| --- | --- |
| CC(C)c1ccc(S(=O)(=O)N2CCN(C(=O)c3ccc(N4CCCC4)c([N+](=O)[O-])c3)CC2)cc1 | 25.8% |
| Cc1nc2cc(C(F)(F)F)ccc2n1CCNc1nc(-c2cc(Cl)c(N)c(Cl)c2)cs1 | -1.88% |
| O=C(NCC1CCCO1)c1ccccc1-c1nc(-c2ccccc2Cl)no1 (stereo unspecified) | 43.2% (active) |
| Cc1ccc2nc(/C(C#N)=C\c3ccc(OC(=O)c4cccs4)cc3)[nH]c2c1 | 52.8% (active) |
| COc1ccc(Cc2nnnn2CC(=O)O)cc1 | 18.4% |
| C=CCn1c(CCNC(=O)c2cccs2)n[nH]c1=S | 2.22% |
| CN(CCNC(=O)c1cc2c(-c3ccccc3F)nn(C)c2s1)C1CCCCC1 | -4.2% |
| CCc1ccc(NC(=O)N2CCN(c3ccccc3)CC2)cc1 | 20.1% |
| CC(C)CNC(=O)c1cc(-c2ccc(Br)cc2)on1 | 52.5% (active) |
| CCOC(=O)C1=C(C)NC(=S)NC1c1cccs1 (stereo unspecified) | -11.1% |
| O=C(/C=C/c1ccc2c(c1)OCO2)NCc1cn2cc(Cl)ccc2n1 | 21.3% |
| COC(=O)c1sccc1NC(=S)Nc1ccc(C)cc1 | 39.9% (active) |
| COc1ccc(-c2ccc(CCC(=O)O)n2NC(=O)c2ccc(C(C)(C)C)cc2)cc1 | 21% (active) |
| Cc1nn(-c2ccccn2)c2c1C(c1ccncc1)C1=C(CC(C)(C)CC1=O)N2 (stereo unspecified) | -3.23% |
| O=S(=O)(c1cc(Cl)ccc1Cl)N1CCN(Cc2ccco2)CC1 | -10.2% |
| CNC(=O)c1ccc(NC(=O)c2cccc(C(F)(F)F)c2)cc1 | -2.63% |
| COc1ccc(-c2cn(-c3ccc(OC)cc3)c(=S)[nH]2)cc1 | 38.6% |
| CCOc1ccc(NC(=O)CN2CCN(CC(=O)Nc3ccc(OC)cc3)CC2)cc1 | -3.78% |
| COC(=O)c1cc(NC(=O)c2cccnc2)ccc1N1CCOCC1 | 26.8% |
| CC(=O)C1=C(O)C(=O)N(c2ccc(Br)cc2)C1c1ccc([N+](=O)[O-])cc1 (stereo unspecified) | -5.69% |
| O=C(CSc1nc(Nc2ccccc2)nc(N2CCOCC2)n1)Nc1cc(Cl)ccc1O | -4.02% |
| Cc1cnc(CN(C)C(=O)CC2C(=O)NCCN2Cc2cccc(F)c2F)[nH]1 (stereo unspecified) | -27.4% |
| O=C(Oc1cccc(C(=S)N2CCOCC2)c1)c1cccc(Cl)c1 | -28.3% |
| CC1CN/C(=C\C(=O)c2ccc(Br)cc2)C(=O)N1 (stereo unspecified) | 67.3% (active) |

| Compound | inhibition |
| --- | --- |
| CC(C)(COC(=O)Nc1ccccc1)COC(=O)Nc1ccccc1 | 35.2% |
| COc1ccc(C(=O)NC2CC(C)(C)Cc3c2cnn3-c2ccccc2C)o1 (stereo unspecified) | -10.5% |
| O=c1o[nH]c(-c2ccccc2)c1N=Nc1c(F)cccc1Cl | -2.82% |
| Cc1cc(C)c(C#N)c(SCc2ccc3c(c2)OCO3)n1 | 26.6% |
| COc1ccc(N2CCN(C3CC(=O)N(c4ccc5c(c4)OCCO5)C3=O)CC2)cc1 (stereo unspecified) | -9.64% |
| Cc1ccccc1CCNC(=O)C1CCC(=O)N(Cc2ccc(Cl)cc2)C1 (stereo unspecified) | 13.3% |
| O=C(NCCc1ccccc1)Oc1ccc(Cl)cc1 | 62.7% (active) |
| O=C(COc1ccc(Cl)cc1)NCCS(=O)(=O)N1CCN(c2ccc(F)cc2)CC1 | 29% |
| Cc1ccc(S(=O)(=O)c2c[nH]c3ccc(Cl)cc3c2=O)cc1 | -4.43% |
| CC(=O)NCCc1ccc(S(=O)(=O)Nc2ccc(C)c(S(=O)(=O)N3CCOCC3)c2)cc1 | -1.5% |
| Brc1ccc2nc(N3CCCC3)sc2c1 | 133% (active) |
| COCc1ccc(C(=O)NC2CC(C)(C)Cc3c2cnn3-c2ccc(C)cc2)o1 (stereo unspecified) | 21.9% |
| COc1cccc(C(=O)NCCSc2ccc(Br)cc2)c1 | 0.537% |
| Cc1cccnc1CC(C)NC(=O)c1cc(COc2cncc(Cl)c2)on1 (stereo unspecified) | 47.9% (active) |
| Cc1cc(C(=O)CSc2nc(N)cc(=O)[nH]2)c(C)n1-c1cccc(F)c1 | 3.21% |
| CCOC(=O)c1nc(Nc2ccc(C(=O)OC)cc2)c2ccccc2n1 | 17% |
| CS/C(=C\C(=O)c1ccco1)Nc1ccccc1Cl | 53.1% (active) |
| Cc1ccc(OCC(=O)Nc2ccc(NC(=O)c3cccs3)cc2)c(C)c1 | 25.9% |
| NNC(=O)CSc1nnc(-c2ccccc2)n1-c1ccccc1 | -7.44% |
| COc1ccccc1CN1CCNC(=O)C1CC(=O)N(C)CC1CCOCC1 (stereo unspecified) | -2.77% |
| O=C(/C=C/c1cccc(C(F)(F)F)c1)N1CCN(c2ccccn2)CC1 | -28.6% |
| Cc1ccc2c(C)c(C(=O)N(C)Cc3ccncn3)oc2c1C | 4.22% |
| CCOc1cc(CN2CCN(C(=O)CC(C)C)CC2)ccc1OC | 21.9% |
| COCCNC(=O)c1snc2ccc(Cl)cc12 | 51.4% (active) |

| Compound | inhibition |
| --- | --- |
| Cc1cccc(NC(=O)COc2ccccc2C)n1 | 99.9% (active) |
| CC(=O)Oc1ccc2c(=O)oc(-c3ccc([N+](=O)[O-])cc3)nc2c1 | -6.54% |
| O=C(CNCc1ccc(F)cc1)Nc1ccccc1-c1ccccc1 | -4.12% |
| CN(c1ccc(O)cc1)c1nc(-c2cccnc2)cs1 | 64.4% (active) |
| O=C(COc1ccc(Cl)cc1Cl)N/N=C/c1ccccn1 | 8.65% |
| CC(C)C[C@@H](NC(=O)[C@H]1CCCN1C(=O)Cc1ccccc1)C(N)=O (PhAc-[dP]-[dL]-NH2) | 6.07% |
| O=C(Nc1cccc(-c2cscn2)c1)C1CCN(Cc2ccsc2)CC1 | -4.07% |
| COc1ccc(C(=O)Nc2cc(C)c(NC(=O)c3ccccc3OC)cn2)cc1 | 37% |
| CCOc1ccc(C)cc1S(=O)(=O)NC1CCCCCC1 | -4.32% |
| CC(=O)c1ccc(S(=O)(=O)N2CCC3(CC2)OCCO3)cc1 | -3.96% |
| O=C(/C=C/c1ccc([N+](=O)[O-])o1)NNC(=O)c1ccc(F)cc1 | 120% (active) |
| CCN1CCCC1CNC(=O)c1cc2cc(OC)c(OC)cc2[nH]1 (stereo unspecified) | -5.24% |
| COCCCNS(=O)(=O)c1cccc(S(=O)(=O)c2cccc(S(=O)(=O)NCCCOC)c2)c1 | -4.92% |
| CC(c1ccco1)N(C(=O)Nc1ccccc1)C1CCCCC1 (stereo unspecified) | 71.5% |
| CCOc1ncccc1C(=O)NCCc1ccc(OC)cc1 | -6.94% |
| Cc1noc(C)c1-c1ccc2ncnc(NCc3ccc(F)c(F)c3)c2c1 | 10.1% |
| Cc1ccc(C2CCN(C(=S)Nc3cccc(Cl)c3)C2)cc1 (stereo unspecified) | 47.7% (active) |
| Clc1ncn(CCOc2ccccc2)c1Cl | -16.2% |
| COCCN1C(=O)C(=O)/C(=C(/O)c2ccc(S(=O)(=O)N3CCOCC3)cc2)C1c1ccc(O)c(OC)c1 (stereo unspecified) | 2.24% |
| Cc1oc2c(F)c(F)c(F)c(F)c2c1S(=O)(=O)Nc1cccc(C(F)(F)F)c1 | -4.67% |
| Cc1ccc(C(=O)c2coc3ccc(O)c(CN(C)C)c23)cc1 | -0.742% |
| Cc1ccc(SCCC(=O)NC(C(C)C)C(C)C)cc1 | -4.72% |
| Cc1ccc(C(=O)Cc2nnc(C)s2)cc1 | 58.4% (active) |
| COc1ccc(NC(=O)c2cc(-c3cc(OC)c(OC)c(OC)c3)nc3ccccc23)c(OC)c1 | 15.1% |
